Shown is part of a subset that was picked to be rich in hits.
BoNT A protease = BoNT/A light chain protease inhibitors, primary screen, biochemical, flow cytometry, MLPCN library | Botulinum neurotoxin type A light chain protease (Clostridium botulinum A str. ATCC 3502) | multiplex microsphere protease substrate cleavage | inhibition, % at 10 µM | 0.17% of 360,000 active; further: plate controls were buffer without enzyme for full effect and enzyme alone for no effect
Anthrax LF inh2 = Bacillus anthracis LF protease inhibitors, primary screen, biochemical, multiplex microsphere, MLPCN library. Lethal factor (Bacillus anthracis), P15917. multiplex microsphere protease cleavage assay. inhibition, % at 10 µM. 0.12% of 360,000 active; further: plate controls were buffer without enzyme for full effect and enzyme alone for no effect
BoNT F protease = BoNT/F light chain protease inhibitors, primary screen, biochemical, flow cytometry, MLPCN library; Botulinum neurotoxin type F light chain protease (Clostridium botulinum); Multiplex microsphere protease cleavage assay; inhibition, % at 10 µM; 0.22% of 360,000 active; AID 588497, 2011; in the data active means inhibition above about 35%, passing the limit was not always enough; inconclusive means no clear call, values can overlap the other calls; further: plate controls were buffer without enzyme for full effect and enzyme alone for no effect
TcdB inh = TcdB glycohydrolase inhibitors, primary screen, biochemical, single point, plate reader | TcdB glycohydrolase enzymatic assay | inhibition, % at 9.99 µM | Toxin B (Clostridioides difficile), P18177 | 0.24% of 350,000 active; in the data active means inhibition above about 10%
Bead autofluor = flagged as autofluorescent in microsphere protease counterscreen; 3.1% of 360,000 active; compound autofluorescence counterscreen, microsphere flow cytometry; stronger effect = higher value; fluorescence intensity (test concentration not listed); in the data active means fluorescence intensity above about 16000; inconclusive means no clear call, values can overlap the other calls
The depositor's hits bear a star; u = inconclusive; x = no result given. Unless noted, no stated cut-off is given here; in the data, active means inhibition above about 30%; inconclusive means no clear call, values can overlap the other calls; inactive means below that.

SMILES | BoNT A protease | Anthrax LF inh2 | BoNT F protease | TcdB inh | Bead autofluor
Cc1noc(C)c1NC(=O)Nc1ccc2c(c1)C(=O)N([C@H](C)CO)C[C@@H](C)[C@H](CN(C)C(=O)NC1CCCCC1)O2 | x | x | x | 0 | x
CS(=O)(=O)c1ccc2nc(NC(=O)CCN3C(=O)c4ccccc4C3=O)sc2c1 | 1 | -5 | 7 | 0 | 4895
C[C@H](CO)N1C[C@H](C)[C@H](CN(C)Cc2ccc(Oc3ccccc3)cc2)Oc2cc(-c3ccncc3)ccc2S1(=O)=O | x | x | x | 17* | x
CCOc1cc(CNC)ccc1OCC(=O)NC(C)(C)C | 0 | 1 | -1 | 1 | 2592
O=C(N[C@H]1CC[C@H](CCNS(=O)(=O)c2ccccc2)O[C@H]1CO)c1cccnc1 | x | x | x | 0 | x
Clc1cccc(OCCCCCN2CCOCC2)c1 | 1 | 6 | 0 | 0 | 3496
Cc1cccc(NC(=O)CN2CCC(C(=O)c3ccc4c(c3)OCCO4)CC2)c1 | 0 | 7 | -8 | 0 | 3710
COCCNc1oc(/C=C/c2ccccc2)nc1C#N | -1 | 0 | 2 | 12* | 4218
Cc1snc(S(=O)(=O)Cc2ccccc2Cl)c1C#N | -1 | -3 | -1 | x | 21018*
COc1cccc(-c2cn(CC[C@@H]3CC[C@@H](NC(=O)CN(C)C)[C@@H](CO)O3)nn2)c1 | x | x | x | 0 | x
CC1CCCCN1C(=O)CSc1nc2ccsc2c(=O)n1Cc1ccccn1 (stereo unspecified) | -1 | 1 | -2 | x | 19850*
COc1ccc(/C=C/C(=O)c2ccc[nH]2)c(OC)c1OC | 4 | 5 | 18 | x | 4382
CO[C@@H]1CN(C)C(=O)c2ccc(NC(=O)C3CCCC3)cc2OC[C@@H](C)N(C(C)=O)C[C@@H]1C | x | x | x | 0 | x
O=C(NCCNC(=O)C(F)(F)F)c1ccncc1 | 0 | u | 9 | x | u
CCS(=O)(=O)N1CCN(C2Cc3ccccc3C2)CC1 | u | -1 | 0 | x | 22089*
COc1ccc(CNC(=O)COc2ccc([N+](=O)[O-])cc2)cc1 | 2 | -9 | 5 | x | 19432*
CCCCC(=O)Nc1cccc(NC(=O)c2ccc(Br)o2)c1 | 0 | -4 | -2 | x | 16352*
O=C/C(=C\Nc1ccccn1)c1nc2ccccc2o1 | u | -1 | -6 | x | 17474*
O=C(Nc1ccc(N2CCN(C(=O)c3ccccc3)CC2)cc1)c1cccs1 | 2 | -2 | 5 | 2 | 3689
CCC(C(=O)NC1CCCC1)N(C(=O)Cn1nnc(-c2ccc(C)o2)n1)c1cnc2ccccc2c1 (stereo unspecified) | -10 | -1 | -11 | x | 26220*
O=C(NC1CCCCC1)C(c1ccc(O)cc1)N(CC1CCCO1)C(=O)C1COc2ccccc2O1 (stereo unspecified) | 0 | 0 | 0 | x | 20282*
CCn1c(SCC(=O)Nc2cc(C)on2)nnc1-c1ccc(S(=O)(=O)N2CCCC2)cc1 | u | 0 | -1 | -2 | 20376*
COCC(=O)N1CC(=O)N2[C@H](C1)[C@H](c1ccc(Br)cc1)[C@@H]2CO | x | x | x | -1 | x
CCC1Oc2ccc(C)cc2N(CC(=O)NCc2cc(OC)ccc2OC)C1=O (stereo unspecified) | 1 | 6 | 6 | x | 7638
C[C@H]1CN([C@@H](C)CO)C(=O)c2cc(NC(=O)CCN3CCOCC3)ccc2O[C@H]1CN(C)Cc1ccc(Oc2ccccc2)cc1 | x | x | x | 0 | x
SMILES | BoNT A protease | Anthrax LF inh2 | BoNT F protease | TcdB inh | Bead autofluor
COCC(=O)N1[C@H](C#N)[C@H](c2ccccc2-c2cccc(F)c2)[C@@H]1CO | x | x | x | -1 | x
C[C@@H]1CCCCO[C@@H](CN(C)S(=O)(=O)c2cccs2)[C@H](C)CN([C@@H](C)CO)C(=O)c2cc(NS(=O)(=O)c3cccs3)ccc2O1 | x | x | x | 0 | x
C[C@@H]1CN([C@@H](C)CO)C(=O)c2cc(C#CCN(C)C)cnc2O[C@@H]1CN(C)S(C)(=O)=O | x | x | x | 0 | x
O=C(Cc1cccs1)Nc1nc2c(s1)CCCC2 | -3 | -2 | -6 | x | 17280*
O=C(CN1C(=O)CC(c2ccco2)Sc2ccccc21)NCC1CCCO1 (stereo unspecified) | u | -8 | 0 | x | 23515*
COc1ccc2nc(NCCO)[nH]c2c1 | 1 | -4 | 11 | x | 2282
Cc1cc(C)c(S(=O)(=O)N2CCN(C(=O)c3cc(=O)[nH]c4ccccc34)CC2)c(C)c1 | 0 | 3 | -1 | 2 | 6474
CCCCn1c(CN(C)Cc2ccccc2)nc2c1c(=O)n(C)c(=O)n2C | 0 | -6 | -2 | x | 19708*
C[C@H](CO)N1C[C@H](C)[C@H](CN(C)S(=O)(=O)c2ccc(Cl)cc2)OCCCC[C@H](C)Oc2ccc(NS(=O)(=O)c3cn(C)cn3)cc2C1=O | x | x | x | 0 | x
CCC1CCCCN1C(=O)N[C@@H](Cc1ccccc1)C(=O)O (stereo partly specified) | 0 | 0 | -3 | x | 23663*
CCc1ccc(N2C(=O)/C(=C/c3cccs3)N(CC(=O)OC)C2=S)cc1 | u | -1 | 3 | 2 | 23041*
Cc1ccc(C)c(-c2cc(C(=O)Nc3nccs3)c3ccccc3n2)c1 | -1 | 2 | -5 | 0 | 24181*
CCCOc1ccc(C(=O)c2nc3c(n2O)CCCC3)cc1 | 1 | 3 | 0 | x | 22563*
Cn1c(SCC(=O)Nc2ccccc2-c2ccccc2)nnc1-c1ccco1 | -1 | -4 | -2 | 2 | 16441*
Clc1ccc(/C=N/Nc2ncnc3nc[nH]c23)cc1 | 1 | -5 | 1 | 2 | 5397
CCOC(=O)N1CCN(C(=O)CN(Cc2ccc(Cl)cc2)S(=O)(=O)c2ccccc2)CC1 | -1 | -2 | -4 | x | 24155*
COc1ccc(OC)c(NS(=O)(=O)c2cccs2)c1 | 3 | -1 | 5 | x | 22109*
CC(NC(=O)c1ccc(CS(=O)(=O)c2ccc(Cl)cc2)o1)c1ccc2c(c1)OCCO2 (stereo unspecified) | -1 | -1 | -2 | 0 | 20032*
CNC(=O)C[C@@H]1CC[C@H]2[C@@H](COC[C@H](O)CN2C(=O)c2ccccn2)O1 | x | x | x | 0 | x
CCN1CCN(Cc2c(OC)ccc3ccccc23)CC1 | 4 | 0 | 4 | x | 19532*
Oc1c(N=Nc2ccccn2)ccc2ccccc12 | 36* | 12 | -17 | x | 6158
Cc1ccccc1S(=O)(=O)Cc1ccc(C(=O)NC(C)c2ccc3c(c2)OCCO3)o1 (stereo unspecified) | 0 | 0 | -6 | 1 | 5946
O=c1nc2s/c(=C\c3ccco3)c(=O)n2nc1Cc1ccc(F)cc1 | -2 | -2 | -4 | x | 25032*
C[C@@H]1CCCCO[C@H](CN(C)C(=O)Nc2ccc(F)cc2)[C@@H](C)CN([C@@H](C)CO)C(=O)c2cc(NC(=O)C3CCCCC3)ccc2O1 | x | x | x | -1 | x
CCc1nc(N2CCCCC2C)c2oc3ccccc3c2n1 (stereo unspecified) | 1 | 1 | -1 | x | 19411*

Screening data (PubChem)
